This is a sample that favours compounds with a hit; in the whole collection about 2.3% have one here.
Mcl1 Bid PPI: Mcl-1/Bid interaction inhibition; TR-FRET Mcl-1/Bid-Dy647 peptide binding, 1536-well; inhibition, % at 21.7 µM; 0.97% of 220,000 active;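 active = compounds that cut the binding signal by more than half at the single screening dose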;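 note: His-tagged Mcl-1 with europium anti-His antibody binding Bid BH3 peptide; 0% = Mcl-1 plus peptide wells and 100% = peptide-only wells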
Mcl1-Noxa inh: disrupts binding of human Mcl-1 to Noxa peptide. inhibition, % at 21.7 µM. Q07820. TR-FRET Mcl-1/Noxa peptide binding, 2 h. AID 1022. 1.5% of 220,000 active;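 active = compounds that cut the protein-peptide binding signal by more than 50% relative to plate controls in a single-dose test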;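 note: His-tagged Mcl-1 with rhodamine Noxa BH3 peptide and terbium anti-His antibody; 0% = Mcl-1 plus Noxa peptide wells and 100% = peptide-only wells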
GLD-1 TGE inh: GLD-1-TGE RNA interaction inhibition (C. elegans); Q17339; purified GLD-1 + fluorescein TGE RNA, fluorescence polarization; inhibition, % at 5.96 µM; 0.44% of 320,000 active;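 active = percent inhibition above a per-plate cutoff, the plate mean of test compounds plus 3 SD, cut at about 30% in these data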;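 note: 0% = DMSO wells with GLD-1 and probe and 100% = wells lacking GLD-1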
Target sequence (Q17339 whole entry, looked up): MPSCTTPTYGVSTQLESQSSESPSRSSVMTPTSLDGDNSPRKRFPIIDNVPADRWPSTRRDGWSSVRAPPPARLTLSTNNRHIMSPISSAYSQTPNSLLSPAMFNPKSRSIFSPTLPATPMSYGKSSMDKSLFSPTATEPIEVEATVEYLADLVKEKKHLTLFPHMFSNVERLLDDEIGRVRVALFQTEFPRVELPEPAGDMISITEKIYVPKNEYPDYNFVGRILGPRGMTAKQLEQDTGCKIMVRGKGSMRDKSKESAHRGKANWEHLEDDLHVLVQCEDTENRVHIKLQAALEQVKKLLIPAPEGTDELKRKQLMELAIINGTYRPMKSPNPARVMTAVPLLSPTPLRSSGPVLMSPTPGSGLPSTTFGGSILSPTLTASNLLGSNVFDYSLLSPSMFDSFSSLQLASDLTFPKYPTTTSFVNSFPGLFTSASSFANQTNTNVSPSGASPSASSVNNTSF
MCL1-BIM inh: inhibitors of human MCL1 binding to BIM-BH3 peptide; inhibition, % at 10.9 µM; AID 2057; 0.68% of 320,000 active; GST-MCL1 / FITC-Bim-BH3 fluorescence polarization; Q07820;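 active = inhibition above the mean inhibition of all tested compounds plus 3 SD, set per campaign, cut at about 40% in these data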;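 note: 0% = DMSO wells and 100% = unlabeled Bim-BH3 peptide control; higher means more loss of mP so more displacement of Bim peptide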
BCLXL inh: Bcl-xL (human) inhibition; AID 2129; inhibition, % at 10.9 µM; 0.7% of 320,000 active; Q07817; GST-Bcl-xL / FITC-Bim BH3 peptide fluorescence polarization;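 active = inhibition above the mean of all tested compounds plus 3 SD, cutoff set per campaign, cut at about 30% in these data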;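 note: 0% = DMSO wells and 100% = unlabeled Bim-BH3 peptide competitor; inhibitors lower millipolarization by displacing the labeled peptide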
Mcl-1 Bim block: inhibitors of Bim-Mcl-1 interaction, human | Q07820 | Bead-based flow cytometry, Bim peptide-Mcl-1 binding | inhibition, % at 10 µM | 0.1% of 190,000 active; in the data active = inhibition above about 40%;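 note: 0% = no compound tracer wells and 100% = peptide blocker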
* = called active by the depositor; . = no result given.

SMILES	Mcl1 Bid PPI	Mcl1-Noxa inh	GLD-1 TGE inh	MCL1-BIM inh	BCLXL inh	Mcl-1 Bim block
COc1cc(C(=O)N/N=C\c2ccccc2)c([N+](=O)[O-])c(OC)c1OC	95*	5	-2	15	6	0
NS(=O)(=O)c1ccc(NS(=O)(=O)c2ccc(NC(=O)c3ccc(-c4ccccc4)cc3)cc2)cc1	54*	27	1	6	6	1
CC(C)c1ccc(OCCCCN2CCCCC2)cc1	.	.	1	0	-1	.
C[C@@H](NC(=O)C1(c2ccccc2)CCN(C(=O)OC(C)(C)C)CC1)C(=O)N[C@@H](C(=O)O)c1ccccc1	.	.	8	0	3	.
Cc1ccc(CNC(=O)c2ccc3nc4[nH]c5ccccc5c4nc3c2)cc1	68*	15	.	.	.	0
CCCOc1ccc(-c2nn(-c3ccccc3)cc2/C=C2\SC(N)=NC2=O)cc1	-8	-29	-1	1	5	-3
CCc1ccc(S(=O)(=O)/N=C2\C=CC(=O)c3ccccc32)cc1	-12	87*	6	19	14	1
CS(=O)(=O)N(CC(=O)N1CCc2ccccc2C1)c1ccccc1Br	.	.	5	0	4	.
Cc1cc(C)nc(N/N=C/C2=C(N3CCOCC3)C(=C/c3ccccc3)/CC2)n1	-21	53*	3	10	10	-3
CCOC(=O)c1sc(NC(=O)c2ccncc2)c(C#N)c1C	8	54*	3	9	6	7
CCN(Cc1ccccc1)c1ccc(/C=N/N2CCOCC2)cc1	-46	64*	4	10	4	-1
COc1cc(NS(=O)(=O)c2ccc(NC(=S)NC(=O)c3sc4cc(F)ccc4c3Cl)cc2)nc(OC)n1	33	88*	-3	8	11	-16
Cc1ccc(NC(=O)COC(=O)c2c[nH]c3ccccc23)cc1C	.	.	4	1	1	.
COC(=O)c1ccccc1NC(=O)c1ccc(-c2ccc(Br)cc2)o1	-5	19	-6	6	2	-1
CC(C)n1nnnc1SCC(=O)N1CCN(C(=O)c2ccco2)CC1	4	3	7	-4	7	93*
N#Cc1cccc(N=Cc2c(O)ccc3ccccc23)c1	-22	55*	0	3	5	2
O=C(Nc1nnc(-c2ccco2)s1)C1CCCCC1	56*	-8	-3	12	8	-3
Cc1c(C)c(C)c(S(=O)(=O)Nc2ccc3[nH]c(=O)[nH]c3c2)c(C)c1C	.	.	4	5	4	.
CN1/C(=C\P(=O)(N(C)C)N(C)C)C(C)(C)c2ccccc21	-16	-1	59*	47*	45*	0
CCOC(=O)CN1C(=O)N[C@@H](c2ccccc2)[C@H](C(C)=O)[C@H]1C	.	.	2	3	1	.
N#Cc1c(Cl)nc(N/N=C/c2ccccc2)c(Cl)c1Cl	2	41	-3	4	-4	-4
CCOc1cc(/C=C2/NC(=O)N(CC(=O)Nc3cccc(C)c3)C2=O)ccc1OCC(N)=O	3	59*	6	-4	2	1
O=C(c1cnn2c(C(F)(F)F)cc(-c3cccs3)nc12)N1CCN(C(c2ccccc2)c2ccccc2)CC1	7	16	2	-1	85*	1
Cc1ccc(S(=O)(=O)N(C(=O)c2ccncc2)c2ccc(OC(=O)c3ccncc3)c3ccccc23)cc1	-38	59*	8	-2	-2	-9
O=C(O)CNC(=O)/C(=C/c1ccco1)NC(=O)/C=C/c1ccccc1	-34	15	13	13	17	5
CC1CCCN(C(=S)Nc2ccc3nc4n(c(=O)c3c2)CCCCC4)C1 (stereo unspecified)	97*	5	1	9	2	-3
O=C1NC(=S)N/C1=C/c1cccn1-c1ccc([N+](=O)[O-])cc1	-42	80*	6	14	9	-4
O=[N+]([O-])c1ccc2[nH]c3nc4ccccc4nc3c2c1	36	64*	-4	23	14	.
COc1ccccc1C(=O)Nc1ccc(S(=O)(=O)Nc2cc(C)nc(C)n2)cc1	-6	10	3	1	5	-3
Cc1cccc(C)c1NC(=O)CN1C(=O)S/C(=C\c2cccn2-c2cccc(C(=O)O)c2)C1=O	-34	-2	6	0	10	0
